Results taken from PubChem BioAssay (NCATS).
Records with an inconclusive call do not appear. Activity calls are given as the source filed them. Unless noted, the call rests on the fitted dose curve; in most records, active means well fitted curve in the direction sought with a large enough effect; inconclusive means small, poorly fitted or top-dose-only effect, or another doubt; inactive means no such curve, though single readings can be large; an effect the other way counts as inactive or inconclusive.

What was measured:
[1] = molecular target: Lysosomal acid glucosylceramidase (Homo sapiens) (UniProt P04062); test: Glucocerebrosidase-p2 (AID 348; in the data active means potency below about 10 µM; further: potency means the concentration at half of the fitted maximal effect); details: purified GBA, blue fluorogenic substrate, 40 min
Lysosomal acid glucosylceramidase (Homo sapiens), sequence (P04062 whole entry, looked up): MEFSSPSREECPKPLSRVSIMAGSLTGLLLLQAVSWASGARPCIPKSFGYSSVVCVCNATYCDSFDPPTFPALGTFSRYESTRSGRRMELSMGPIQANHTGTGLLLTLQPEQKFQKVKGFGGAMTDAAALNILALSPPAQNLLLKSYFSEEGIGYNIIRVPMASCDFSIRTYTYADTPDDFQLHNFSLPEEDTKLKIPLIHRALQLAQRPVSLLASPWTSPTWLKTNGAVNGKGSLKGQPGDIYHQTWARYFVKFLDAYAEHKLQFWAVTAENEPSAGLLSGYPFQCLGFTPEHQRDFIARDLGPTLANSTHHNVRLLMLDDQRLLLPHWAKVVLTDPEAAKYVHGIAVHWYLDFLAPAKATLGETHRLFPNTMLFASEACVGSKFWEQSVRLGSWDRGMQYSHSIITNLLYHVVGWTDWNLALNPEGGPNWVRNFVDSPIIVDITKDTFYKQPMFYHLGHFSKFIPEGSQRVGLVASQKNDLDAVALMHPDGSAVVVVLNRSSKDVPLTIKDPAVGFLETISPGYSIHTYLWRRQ
Method in brief: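 Normal human glucocerebrosidase (0.2 nM) with blue fluorogenic substrate (80 uM final) in citrate/phosphate pH 5.9 with 10mM sodium taurocholate, 0.01% tween-20; 40 min RT, NaOH/glycine stop; fluorescence Ex 365/Em 440; AC50 from a titration from 0.6 nM upwards.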

[2] = AP1 Signaling Pathway (AID 357; active means well fitted curve in either direction with a large enough effect, not every such curve was filed as active;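 further: ME-180 reporter cells stimulated with EGF at its EC50 level; on the % scale 0 is the no-effect control and ±100 the full control effect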); details: ME-180 AP-1-bla reporter, EGF-induced, beta-lactamase ratio, 5 h; at 7.69 µM (top of the series) unless noted
Method in brief: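 Titration-series screen for positive or negative modulators of EC50 EGF-induced signaling in ME-180 cells carrying an AP-1-driven beta-lactamase reporter. After 5 hours at 37 degrees Celsius, CCF4 460nm/530nm emission ratio gave %Activity; AC50 values derived.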

[3] = molecular target: Cytochrome P450 1A2 (Homo sapiens) (UniProt P05177); test: p450-cyp1a2 (AID 410; calls by dose curve; further: potency means the concentration at half of the fitted maximal effect); details: recombinant CYP1A2, luciferin-ME demethylation, luminescence; series mostly up to 57 µM
Cytochrome P450 1A2 (Homo sapiens), sequence (P05177 whole entry, looked up): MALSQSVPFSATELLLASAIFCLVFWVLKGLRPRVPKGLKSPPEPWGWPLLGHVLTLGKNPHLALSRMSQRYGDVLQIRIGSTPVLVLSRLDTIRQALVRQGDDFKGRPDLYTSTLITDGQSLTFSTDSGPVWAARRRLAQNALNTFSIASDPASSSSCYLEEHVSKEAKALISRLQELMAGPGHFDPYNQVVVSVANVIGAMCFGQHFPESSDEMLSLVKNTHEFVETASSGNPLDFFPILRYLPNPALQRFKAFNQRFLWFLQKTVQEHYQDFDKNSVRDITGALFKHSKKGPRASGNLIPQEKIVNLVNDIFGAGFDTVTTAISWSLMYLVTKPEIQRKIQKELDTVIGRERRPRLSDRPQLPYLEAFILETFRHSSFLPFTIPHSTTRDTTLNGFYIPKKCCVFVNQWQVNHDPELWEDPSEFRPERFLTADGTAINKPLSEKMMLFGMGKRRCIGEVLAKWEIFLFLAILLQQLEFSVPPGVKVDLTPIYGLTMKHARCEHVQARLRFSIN
Method in brief: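 Luminescent demethylation readout: Luciferin-ME (100uM, equal to Km) turned over by 20nM CYP1A2 for 60 min at room temperature after NADPH regeneration addition, following 10 min compound preincubation. Normalization used 57 uM furafylline as full inhibition.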

[4] = NFAT Signaling Pathway (AID 444; active means well fitted curve in either direction with a large enough effect, not every such curve was filed as active;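 further: carbachol stimulus at about its EC50 of 1 µM final; on the % scale 0 is the no-effect control and ±100 the full control effect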); details: Jurkat NFAT-bla M1, carbachol, beta-lactamase ratio, 5 h; at 7.69 µM (top of the series) unless noted
Method in brief: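 Read-out: CCF4 FRET ratio (460 nm/530 nm) after 1 h RT dye loading, used for %activity and AC50 from titration series. Cells: Jurkat NFAT-β-lactamase/M1 line, treated with compound plus 1 uM carbachol for 5 h, 37 °C.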

[5] = Stat Signaling Pathway (AID 446; active means well fitted curve in either direction with a large enough effect, not every such curve was filed as active;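 further: ME-180 cervical cancer cells given 40 pM IL-6 alongside compound; SIE-controlled beta-lactamase reporter measured as 460/530 nm FRET emission ratio; on the % scale 0 is the no-effect control and ±100 the full control effect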); details: ME-180 SIE beta-lactamase reporter, IL-6 stimulated, 5 h; at 7.69 µM (top of the series) unless noted
Method in brief: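 Emission at 460 and 530 nm (excitation 405 nm) reports SIE-controlled beta-lactamase in ME-180 cells. Cells received compound with 40 pM IL-6 for 5 hrs at 37 C; data scaled between 300 pM IL-6 and 125 nM JAK-inhibitor controls.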

[6] = molecular target: Glucocorticoid receptor (Homo sapiens) (UniProt P04150); test: GR-GFP Redistribution (AID 450;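 active means compounds whose dose series gives a full or clear partial fitted curve of increased nuclear translocation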; further: potency means the concentration at half of the fitted maximal effect); details: U2OS GR-GFP nuclear translocation, laser cytometry, 2 h
Glucocorticoid receptor (Homo sapiens), sequence (P04150 whole entry, looked up, the tested form may be a part): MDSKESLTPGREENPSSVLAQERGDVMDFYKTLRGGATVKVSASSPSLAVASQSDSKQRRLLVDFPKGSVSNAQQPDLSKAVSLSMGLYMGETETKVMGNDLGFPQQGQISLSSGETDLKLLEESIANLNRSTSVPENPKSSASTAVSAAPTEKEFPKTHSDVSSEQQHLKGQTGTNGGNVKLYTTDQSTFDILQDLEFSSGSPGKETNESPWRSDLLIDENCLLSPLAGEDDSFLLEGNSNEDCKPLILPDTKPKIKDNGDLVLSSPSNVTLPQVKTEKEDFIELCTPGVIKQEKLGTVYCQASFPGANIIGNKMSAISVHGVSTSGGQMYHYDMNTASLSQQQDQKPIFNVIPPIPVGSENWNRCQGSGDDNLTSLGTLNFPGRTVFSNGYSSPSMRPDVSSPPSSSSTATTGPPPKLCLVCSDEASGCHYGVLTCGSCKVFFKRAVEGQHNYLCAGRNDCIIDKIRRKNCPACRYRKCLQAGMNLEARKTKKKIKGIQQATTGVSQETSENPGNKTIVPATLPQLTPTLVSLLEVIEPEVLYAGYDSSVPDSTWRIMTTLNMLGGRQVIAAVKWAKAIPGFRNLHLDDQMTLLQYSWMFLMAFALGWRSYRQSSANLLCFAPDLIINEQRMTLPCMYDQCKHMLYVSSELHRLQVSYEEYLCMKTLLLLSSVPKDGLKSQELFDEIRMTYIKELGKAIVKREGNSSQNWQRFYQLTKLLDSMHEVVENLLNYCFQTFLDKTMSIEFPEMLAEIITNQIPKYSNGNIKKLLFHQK

[7] = molecular target: Glucocorticoid receptor (Homo sapiens) (UniProt P04150); test: GR-EFC Redistribution (AID 451; calls by dose curve; further: potency means the concentration at half of the fitted maximal effect); details: CHO-K1 GR-EFC translocation, beta-gal luminescence, 2 h
Method in brief: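 Translocation of GR-ED fusion to nuclear EA restores b-gal, read by luminescence after 1 h room-temperature detection. Engineered CHO-K1 biosensor cells, 1,000/well, exposed 2 h at 37 C to titrations up to 46 uM final.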

[8] = molecular target: Mitogen-activated protein kinase 10 (Mus musculus) (UniProt Q61831); test: JNK3 AlphaScreen Assay (AID 530; active means well fitted curve in either direction with a large enough effect, not every such curve was filed as active;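 further: kinase came from lysate of stimulated human HepG2 cells; signal reports phosphorylation of biotinylated GST-cJun 1-79 at Ser73 with 10 µM ATP; on the % scale 0 is the no-effect control and ±100 the full control effect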); details: JNK3 lysate, c-Jun phosphorylation; series mostly up to 57.1 µM
Method in brief: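 qHTS titrations with 15 min compound pre-incubation before adding ATP (10 uM final). Read-out: AlphaScreen of Ser73-phosphorylated biotin-GST-cJun using HepG2 lysate JNK3 activated by IL-1β and TNFα.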

[9] = molecular target: 3',5'-cyclic-AMP phosphodiesterase 4B (Homo sapiens) (UniProt Q07343); test: qHTS Assay for Inhibitors of PDE-IV (AID 607; active means well fitted activation curve with a large enough effect in the main read-out, with a control signal flat, not every such curve was filed as active; further: % of control where 0% means no effect); details: HEK293 ACTOne CNG channel cells, membrane potential fluorescence; series mostly up to 22.9 µM
3',5'-cyclic-AMP phosphodiesterase 4B (Homo sapiens), sequence (Q07343 whole entry, looked up): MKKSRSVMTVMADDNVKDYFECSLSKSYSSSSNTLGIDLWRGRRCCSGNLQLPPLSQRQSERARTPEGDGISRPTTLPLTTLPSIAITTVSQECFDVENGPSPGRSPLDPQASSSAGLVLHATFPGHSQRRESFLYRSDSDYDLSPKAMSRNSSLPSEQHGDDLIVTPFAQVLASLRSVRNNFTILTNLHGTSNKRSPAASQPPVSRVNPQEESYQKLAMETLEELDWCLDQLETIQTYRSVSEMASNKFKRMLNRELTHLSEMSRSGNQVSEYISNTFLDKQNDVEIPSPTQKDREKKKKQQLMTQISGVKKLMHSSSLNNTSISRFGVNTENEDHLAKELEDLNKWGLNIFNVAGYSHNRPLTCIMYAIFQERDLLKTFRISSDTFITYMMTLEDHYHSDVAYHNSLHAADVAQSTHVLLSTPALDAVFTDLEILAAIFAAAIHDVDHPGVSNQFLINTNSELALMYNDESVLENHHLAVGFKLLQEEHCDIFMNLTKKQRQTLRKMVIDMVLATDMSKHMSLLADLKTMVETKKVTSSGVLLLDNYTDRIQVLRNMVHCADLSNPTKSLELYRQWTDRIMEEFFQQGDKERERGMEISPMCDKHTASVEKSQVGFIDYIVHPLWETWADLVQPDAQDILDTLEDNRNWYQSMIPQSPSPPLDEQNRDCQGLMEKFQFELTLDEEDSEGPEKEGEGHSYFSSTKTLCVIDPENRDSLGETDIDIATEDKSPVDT
Method in brief: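 The readout is membrane depolarisation from a cAMP-sensing CNG channel, detected with a potential dye at ex 535/em 590. Cells were HEK293-derived (endogenous PDE-IV) at 1000 cells/well, titrated up to 22.9 uM final.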

[10] = molecular target: Cytochrome P450 3A4 (Homo sapiens) (UniProt P08684); test: qHTS Assay for Activators of Cytochrome P450 3A4 (AID 885); details: recombinant CYP3A4, Luciferin-PPXE luminescence, 60 min; series mostly up to 57.1 µM; further: nearly all actives have a fitted effect of over 65% in size
Cytochrome P450 3A4 (Homo sapiens), sequence (P08684 whole entry, looked up): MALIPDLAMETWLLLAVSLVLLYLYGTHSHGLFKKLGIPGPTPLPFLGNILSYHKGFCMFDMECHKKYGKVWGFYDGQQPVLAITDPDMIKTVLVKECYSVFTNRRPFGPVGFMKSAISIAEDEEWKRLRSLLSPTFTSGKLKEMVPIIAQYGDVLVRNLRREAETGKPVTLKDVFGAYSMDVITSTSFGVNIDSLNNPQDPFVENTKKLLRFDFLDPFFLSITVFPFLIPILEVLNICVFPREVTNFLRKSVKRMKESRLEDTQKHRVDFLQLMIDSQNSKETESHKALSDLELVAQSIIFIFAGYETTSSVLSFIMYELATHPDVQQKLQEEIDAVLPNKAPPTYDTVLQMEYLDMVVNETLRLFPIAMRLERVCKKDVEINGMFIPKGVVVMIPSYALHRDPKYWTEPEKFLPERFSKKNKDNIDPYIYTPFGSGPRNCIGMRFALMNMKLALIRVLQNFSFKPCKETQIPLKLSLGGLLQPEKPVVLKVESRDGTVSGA
Method in brief: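 Activators are scored by enhanced luminescence from CYP3A4 conversion of luciferin-PPXE (25uM, equal to KM) to luciferin, after 60 min at RT with an NADPH-regenerating system.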

[11] = qHTS Assay for Identification of Small Molecule Agonists for Hypoxia Response Element Signaling Pathway (AID 914; active means well fitted activation curve with a large enough effect in the signal ratio, with a control signal flat, not every such curve was filed as active; the % refers to the signal ratio; further: % of control where 0% means no effect); details: ME-180 (cervical carcinoma) HRE-bla reporter, beta-lactamase ratio, CoCl2, 17 h; activation: stronger effect = higher value
Method in brief: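 AC50 values come from titration-series %Activity, taken as the 460/530nm ratio of CCF4 fluorescence (excitation 405nm). CellSensor HRE-bla ME-180 cells were treated 17 hours at 37 C with compound plus an EC50 level of CoCl2.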

[12] = qHTS Assay for Lipid Storage Modulators (AID 1519; calls by dose curve); details: Drosophila S3 cells, BODIPY lipid droplet/cell ratio, laser cytometry, cells loaded with oleic acid; for activity change, negative = inhibition: at 57.5 µM (top of the series)
Method in brief: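 Cells seeded at 5,000 per well were treated with compounds over a concentration series and loaded with oleic acid (400 uM, as added). Lipid droplet fluorescence (488 nm excitation, 500-530 nm channel) was read by laser-scanning cytometry and normalized to 20 uM Triacsin C.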

[13] = molecular target: Dual specificity protein kinase CLK4 (Homo sapiens) (UniProt Q9HAZ1); test: qHTS Assay for Inhibitors of CDC-like Kinase 4 (Kinase-Glo Assay) (AID 1770); details: recombinant Clk4, Kinase-Glo ATP depletion luminescence; series mostly up to 66.7 µM; further: on the % scale 0 is the no-effect control and ±100 the full control effect; nearly all actives have a fitted effect of over 65% in size
Dual specificity protein kinase CLK4 (Homo sapiens), sequence (Q9HAZ1 whole entry, looked up): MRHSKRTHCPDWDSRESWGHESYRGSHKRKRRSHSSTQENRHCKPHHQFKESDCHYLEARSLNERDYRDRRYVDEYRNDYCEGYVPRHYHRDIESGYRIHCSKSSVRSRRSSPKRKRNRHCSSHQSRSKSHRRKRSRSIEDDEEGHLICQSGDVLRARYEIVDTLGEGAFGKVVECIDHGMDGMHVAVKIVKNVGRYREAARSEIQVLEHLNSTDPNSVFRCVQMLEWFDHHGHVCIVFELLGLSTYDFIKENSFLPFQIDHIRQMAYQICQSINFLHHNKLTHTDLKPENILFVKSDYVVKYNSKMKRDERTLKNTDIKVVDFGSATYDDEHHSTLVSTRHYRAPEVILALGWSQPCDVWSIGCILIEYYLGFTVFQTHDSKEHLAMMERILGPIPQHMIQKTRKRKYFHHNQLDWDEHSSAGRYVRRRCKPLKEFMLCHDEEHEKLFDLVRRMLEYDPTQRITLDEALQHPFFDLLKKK
Method in brief: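 Inhibition was judged from remaining ATP, measured by Ultra-Glo luciferase bioluminescence after Clk4 (25 nM) had acted on RS peptide at 1 uM ATP for 4.5 hours, room temperature.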

[14] = molecular target: Dual specificity protein kinase CLK4 (Homo sapiens) (UniProt Q9HAZ1); test: qHTS Assay for Inhibitors of CDC-like Kinase 4 (ADP-Glo Assay) (AID 1771); details: recombinant CLK4, ADP-Glo luminescence; series mostly up to 80 µM; further: on the % scale 0 is the no-effect control and ±100 the full control effect; nearly all actives have a fitted effect of over 70% in size
Method in brief: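 ADP production was read by ADP-Glo luminescence after residual ATP depletion, following 1 h room-temperature reaction of 25 nM Clk4, 1 uM ATP and 100 uM RS peptide with MgCl2, EGTA, DTT and Triton X-100.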

[15] = molecular target: Dual specificity protein kinase CLK4 (Homo sapiens) (UniProt Q9HAZ1); test: qHTS Assay for Inhibitors of CDC-like Kinase 4 (ADP-FP Assay) (AID 1795); details: Transcreener ADP fluorescence polarization; series mostly up to 50 µM;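 further: recombinant human CLK4 phosphorylating RS repeat peptide at 1 µM ATP; on the % scale 0 is the no-effect control and ±100 the full control effect; nearly all actives have a fitted effect of over 60% in size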
Method in brief: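 Inhibition of ADP formation by 6.25 nM Clk4 is measured using 1 uM ATP and 100 uM RS repeat peptide over one hour. Produced ADP displaces a fluorescent tracer from antibody, lowering polarization.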

[16] = molecular target: Ubiquitin carboxyl-terminal hydrolase 1 (Homo sapiens) (UniProt O94782); test: Inhibitors of USP1/UAF1: Pilot qHTS (AID 504865); details: purified USP1/UAF1, Ub-rhodamine cleavage fluorescence; series mostly up to 54.9 µM;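 further: rhodamine fluorescence freed from ubiquitin-rhodamine substrate followed over time; top concentration of the series differs between compounds; on the % scale 0 is the no-effect control and ±100 the full control effect; nearly all actives have a fitted effect of over 35% in size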
Ubiquitin carboxyl-terminal hydrolase 1 (Homo sapiens), sequence (O94782 whole entry, looked up): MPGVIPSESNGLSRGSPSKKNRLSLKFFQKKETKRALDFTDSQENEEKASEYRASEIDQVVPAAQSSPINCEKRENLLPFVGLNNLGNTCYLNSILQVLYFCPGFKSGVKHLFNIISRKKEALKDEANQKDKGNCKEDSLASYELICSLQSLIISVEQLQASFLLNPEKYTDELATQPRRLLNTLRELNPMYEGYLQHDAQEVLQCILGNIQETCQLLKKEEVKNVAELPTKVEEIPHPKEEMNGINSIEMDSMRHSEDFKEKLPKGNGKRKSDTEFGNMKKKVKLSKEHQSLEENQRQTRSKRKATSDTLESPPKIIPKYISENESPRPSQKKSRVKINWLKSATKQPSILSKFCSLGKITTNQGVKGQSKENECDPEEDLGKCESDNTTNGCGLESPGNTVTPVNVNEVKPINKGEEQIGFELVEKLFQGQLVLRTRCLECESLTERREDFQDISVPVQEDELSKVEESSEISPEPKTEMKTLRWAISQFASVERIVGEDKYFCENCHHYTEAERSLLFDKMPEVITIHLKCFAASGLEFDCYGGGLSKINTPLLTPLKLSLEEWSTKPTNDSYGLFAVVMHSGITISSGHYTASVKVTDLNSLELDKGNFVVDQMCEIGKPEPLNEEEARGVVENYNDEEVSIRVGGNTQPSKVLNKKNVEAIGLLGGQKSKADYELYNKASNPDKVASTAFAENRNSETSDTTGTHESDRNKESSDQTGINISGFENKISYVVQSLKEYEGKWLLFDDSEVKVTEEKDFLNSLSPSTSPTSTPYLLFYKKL
Method in brief: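 Kinetic fluorescence assay: 1nM USP1/UAF1, 15 min compound preincubation, then 150nM Ub-Rho; 480/540 nm.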

[17] = Primary qHTS for small molecule stabilizers of the endoplasmic reticulum resident proteome: Secreted ER Calcium Modulated Protein (SERCaMP) assay (AID 1508630); details: SH-SY5Y GLuc-SERCaMP (Gaussia luciferase released on ER calcium loss) secretion, thapsigargin, luminescence; series mostly up to 38.4 µM; further: on the % scale 0 is the no-effect control and ±100 the full control effect
Method in brief: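 The SH-SY5Y reporter protocol was run at 3 concentrations up to 38.3 uM (primary) or 11 concentrations (follow-up): 16 h compound, 100 nM thapsigargin for 4 h, then extracellular luciferase luminescence.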

[18] = measured here: cell count channel max response
[19] = measured here: lipid channel max response

CN1CCN(c2ncc3nc(CCc4ccccc4)c(=O)n(C4CC4)c3n2)CC1
15.9%: max response [12, 18]
inactive: Potency [1] > 11.4 µM | activity change, negative = inhibition [2] 10.3% | activity change, negative = inhibition [4] 15.1% | activity, negative = inhibition [5] -7.8% | Potency [6] > 9.22 µM | Potency [7] > 46 µM | outcome [8] | Potency [9] | Potency [10] | activation [11] -5.15% | activity change, negative = inhibition [12] 1.8% | Potency [13] | Potency [14] | Potency [15] | Potency [16] | Potency [17]
14.9%: max response [12, 19]
active: Potency [3] 12.6 µM

CN(Cc1ccco1)c1ncncc1-c1ccoc1
inactive: Potency [1] > 11.4 µM | activity change, negative = inhibition [2] -12.2% | activity change, negative = inhibition [4] -18.1% | activity, negative = inhibition [5] -2% | Potency [7] > 46 µM | outcome [8] | Potency [9] | Potency [10] | activity change, negative = inhibition [12] 6.13% | Potency [13] | Potency [14] | Potency [15] | Potency [16] | Potency [17]
22.8%: max response [12, 18]
active: Potency [3] 15.8 µM
28.4%: max response [12, 19]
